Screening data from PubChem BioAssay.
Rev-erbA mod: modulates human Rev-erb alpha binding to DNA | AID 1259318 | activity, % at 10 µM | 370,000 compounds, 0.79% hits | Rev-erbα–FITC-DNA binding, fluorescence polarization, 90 min;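 active = activity above about 14%, limit read from the data; passing the limit was not always enough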;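 note: 0% = DMSO wells with 35 nM protein and 100% = DMSO wells with 750 nM protein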
ABCB6 inh 2: blocks the human ABCB6 transporter. K562-ABCB6 porphyrin accumulation, flow cytometry, 1 h; stronger effect = lower value. fluorescence ratio to DMSO, % at 10 µM. 360,000 compounds, 0.19% hits;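 active = fluorescence ratio to DMSO below 75%, the collection mean minus 3 SD; inconclusive = too few cells collected in the well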;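 note: signal is porphyrin accumulated inside mitochondria; 100% equals median channel fluorescence of DMSO control wells; lower ratio means ABCB6 inhibition with less porphyrin fluorescence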
Target sequence (Q9NP58 whole entry, looked up): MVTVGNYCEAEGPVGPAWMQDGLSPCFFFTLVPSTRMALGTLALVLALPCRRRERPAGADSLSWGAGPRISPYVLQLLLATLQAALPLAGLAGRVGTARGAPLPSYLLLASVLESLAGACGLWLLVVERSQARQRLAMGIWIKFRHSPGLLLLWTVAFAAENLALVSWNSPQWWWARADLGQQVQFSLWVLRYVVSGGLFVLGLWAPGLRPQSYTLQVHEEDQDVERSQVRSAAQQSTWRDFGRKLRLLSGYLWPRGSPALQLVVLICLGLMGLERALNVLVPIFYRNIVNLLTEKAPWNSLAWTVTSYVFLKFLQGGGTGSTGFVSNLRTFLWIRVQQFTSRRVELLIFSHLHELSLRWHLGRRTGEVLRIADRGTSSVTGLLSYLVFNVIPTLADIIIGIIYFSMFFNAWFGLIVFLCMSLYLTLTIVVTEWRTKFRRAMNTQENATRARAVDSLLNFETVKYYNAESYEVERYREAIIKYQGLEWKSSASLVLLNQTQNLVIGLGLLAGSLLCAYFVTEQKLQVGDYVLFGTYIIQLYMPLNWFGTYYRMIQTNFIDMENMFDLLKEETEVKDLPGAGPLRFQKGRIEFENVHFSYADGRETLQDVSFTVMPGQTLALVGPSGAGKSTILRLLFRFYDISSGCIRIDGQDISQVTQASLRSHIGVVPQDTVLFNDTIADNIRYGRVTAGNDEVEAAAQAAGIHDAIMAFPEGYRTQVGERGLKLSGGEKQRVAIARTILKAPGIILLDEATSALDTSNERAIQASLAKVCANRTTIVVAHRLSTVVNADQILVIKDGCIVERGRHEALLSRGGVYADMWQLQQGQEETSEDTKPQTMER
VLA-4 inh: inhibition in a human VLA-4 binding assay; P13612; VLA-4 expressing cells, ligand binding flow cytometry; inhibition, % (about 7 µM as worked out from the volumes in the protocol); 330,000 compounds, 0.2% hits; AID 2557; in the data active = inhibition above about 50%
PG9 Ab binder: binds the HIV-1 gp120 antibody PG9. inhibition, % at 6.7 µM. TR-FRET gp120-PG9 antibody binding. 360,000 compounds, 0.43% hits. AID 624416; in the data active = inhibition above about 8.5%
Granule exo inh: lytic granule exocytosis inhibition; TALL-104 LAMP-1 surface exposure, flow cytometry; cells stimulated with thapsigargin and PMA; inhibition, % at 10 µM; 360,000 compounds, 0.66% hits; AID 651702;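 active = inhibition above about 55%, limit read from the data; inconclusive = no clear call, values can overlap the other calls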
ABCB6 inh CP1: blocks the human ABCB6 transporter. AID 602430. ratio response (% of DMSO), % at 10 µM. shares compounds with ABCB6 inh 2. K562-ABCB6 porphyrin accumulation, flow cytometry, 1 h; stronger effect = lower value. 700 tested, under 10 active;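 active = repeat-averaged ratio response below 75% of DMSO, the collection mean minus 3 SD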;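 note: median porphyrin fluorescence at 575 nm with 488 nm excitation from mitochondria; lower ratio means less porphyrin signal so ABCB6 inhibition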
An asterisk follows results filed as active; ? = inconclusive; nt = no result given. Rows were chosen to be rich in hits. Some 2% of all compounds tested hit in one or more screens of this group.

SMILES | Rev-erbA mod | ABCB6 inh 2 | VLA-4 inh | PG9 Ab binder | Granule exo inh | ABCB6 inh CP1
Cc1cccc(Cc2c(C)nc3c(C(=O)NCc4ccco4)cnn3c2C)c1 | -5 | 88 | -5 | -3 | 37 | 101
C=CCN1C(=O)[C@H](CC(=O)N2CCCCC2)[C@@]2(C(=O)OCC)CCCC=C12 | 3 | nt | nt | nt | nt | nt
COCCCN1C(=O)[C@H](CC(=O)N2CCOCC2)[C@]2(C(=O)OC)CCCCC=C12 | 6 | nt | nt | nt | nt | nt
O=C(Oc1ccc(N(Cc2cccs2)C2=NS(=O)(=O)c3ccccc32)cc1)c1ccccc1 | 4 | 66* | -21 | 0 | 3 | 100
C[C@@H]1CCCN1c1ccc2c(c1)O[C@H]1CCN(C1)S2(=O)=O | 0 | nt | nt | nt | nt | nt
Cc1n[nH]c(C)c1S(=O)(=O)NCCc1c[nH]c2ccccc12 | 0 | nt | nt | nt | nt | nt
COc1ccccc1-c1ccc(OCCCN2CCC(C(O)(c3ccccc3)c3ccccc3)CC2)cc1 | 8 | nt | nt | -1 | nt | nt
Cc1ccc2cc(N)ccc2n1 | -4 | 99 | nt | 0 | 1 | nt
CC(=O)c1cccc(-c2ccnc3c2CC(C(=O)Nc2ccc(F)c(Cl)c2)O3)c1 (stereo not drawn) | -2 | 94 | nt | 0 | 13 | 100
CC(=O)C1=C(C)N(Cc2ccc(Cl)cc2)C(=S)NC1c1cccc(Br)c1 (stereo not drawn) | -1 | nt | nt | 1 | nt | nt
CCCCN(C(=O)CCC(=O)OCC(=O)NCc1ccccc1)c1c(N)n(CCC)c(=O)[nH]c1=O | -1 | 101 | -12 | 0 | -3 | 102
O=C(C1CCCN1S(=O)(=O)c1ccccc1[N+](=O)[O-])N1CCc2ccccc2C1 (stereo not drawn) | 1 | nt | nt | nt | nt | nt
CCOC(=O)c1c(-c2ccc(C)cc2)csc1NC(=O)C1CCCO1 (stereo not drawn) | 9 | 99 | 0 | -2 | -1 | nt
COc1cc(/C=C2\S/C(=N/S(=O)(=O)Cc3ccccc3)NC2=O)c([N+](=O)[O-])cc1OC | -6 | 96 | 0 | 1 | -4 | nt
Cc1ccc(Cc2c(-c3ccccc3)nc3c(C)cc(Br)cn23)cc1 | 10 | 121 | nt | 4 | -2 | nt
Cc1cc(NCc2ccccn2)n2ncc(-c3ccccc3)c2n1 | -1 | 96 | -1 | 2 | 12 | nt
CC1CCCCC1NC(=O)COC(=O)c1ccc2ccccc2n1 (stereo not drawn) | 2 | 97 | 8 | 0 | -5 | nt
S=C(Nc1ccccc1)OCCN1CCCC12CCC(c1ccccc1)CC2 (stereo not drawn) | -1 | nt | nt | nt | nt | nt
Cc1ccc(O)c(NC2=C(Cl)C(=O)N(Cc3ccccc3)C2=O)c1 | 5 | 74* | nt | 1 | 15 | 107
CC(=O)CCC(=O)O | 3 | nt | nt | nt | nt | nt
O=C(C1CCCN(S(=O)(=O)c2cccc3ccccc23)C1)N1CCN(Cc2ccccc2)CC1 (stereo not drawn) | 2 | nt | nt | nt | nt | nt
COCC(=O)Nc1cc(Sc2ccccc2)ccc1N=C(NC(=O)OC)NC(=O)OC | 3 | nt | nt | nt | nt | nt
CCCCCN(C(=O)CCC(=O)OCC(=O)c1ccc(CCC)cc1)c1c(N)n(CCCC)c(=O)[nH]c1=O | -2 | 73* | 7 | 0 | -2 | 98
Cc1ccc2ccc(C(Nc3ccccn3)c3ccccc3)c(O)c2n1 (stereo not drawn) | 3 | 98 | 33 | 0 | 3 | nt
CCn1c(COc2ccccc2)nnc1SCC(=O)Nc1ccc(S(=O)(=O)Nc2cc(C)nc(C)n2)cc1 | 2 | nt | nt | nt | nt | nt
SMILES | Rev-erbA mod | ABCB6 inh 2 | VLA-4 inh | PG9 Ab binder | Granule exo inh | ABCB6 inh CP1
Cc1ccc(C(=O)OCC(=O)c2c[nH]c3ccccc23)cc1S(=O)(=O)N1CCCCC1 | -2 | 70* | 5 | 0 | -1 | 99
CC(O)c1cccc(NC2=CC(=O)CC(C)(C)C2)c1 (stereo not drawn) | -8 | 64* | 13 | 1 | -3 | 100
CS(=O)(=O)Nc1cccc(NC(=O)C2Cc3c(-c4cccc(C(N)=O)c4)ccnc3O2)c1 (stereo not drawn) | 0 | 61* | nt | 1 | -6 | 100
C(/C=C\c1ccco1)=NN1CCN(Cc2cccc3ccccc23)CC1 | -1 | nt | nt | nt | nt | nt
CCCCCN(C(=O)CCC(=O)OC(C)C(=O)Nc1ccccc1C)c1c(N)n(CCCC)c(=O)[nH]c1=O (stereo not drawn) | 3 | 98 | nt | -1 | 0 | 103
Cc1ccc(C)c(OCc2ccc(C(=O)N3N=C(C(F)F)CC3(O)C(F)F)o2)c1 (stereo not drawn) | 2 | 63* | -4 | 3 | -5 | 95
COC(=O)[C@]12C[C@H](CC(=O)NCC34CC5CC(CC(C5)C3)C4)C(=O)N(Cc3ccc(Cl)cc3Cl)C1=C[C@H](C(C)(C)C)O[C@@H]2C | 0 | nt | nt | nt | nt | nt
NC(=S)Cc1nc2n(n1)Cc1ccccc1-2 | -2 | 70* | 4 | -2 | 0 | 99
Cc1ccsc1CNC(=O)C1(C)CCN1C(C)C (stereo not drawn) | 8 | 71* | nt | 1 | -10 | 100
CC1CCN(CCNC(=O)CCS(=O)(=O)c2ccc(Br)cc2)CC1 | -6 | 7.0* | 10 | -2 | -2 | 95
Cc1onc(-c2ccccc2Cl)c1C(=O)NCC1CCCO1 (stereo not drawn) | -5 | 74* | 14 | -2 | 0 | 101
COCCCNC(=O)c1ccc2c(c1)CCN2S(C)(=O)=O | 3 | 69* | 18 | 0 | -5 | 98
Cn1cccc1/C=C1\SC(=Nc2ccc(O)cc2)NC1=O | -3 | 97 | -5 | -7 | 7 | nt
Cc1nc2c(C(=O)NCc3ccco3)cnn2c(C)c1Cc1ccc(F)cc1Cl | -4 | 72* | -8 | 4 | 0 | 100
O=C(C(=O)N1CCC(CNC(=O)c2ccccc2F)CC1)c1cc2ccccc2o1 | -9 | nt | nt | -1 | nt | nt
COc1ccc(-c2nc3c(c(=O)[nH]c(=O)n3Cc3ccccc3)n2CCO)cc1 | 0 | 98 | 1 | -1 | -5 | nt
Cc1cccc(NC(=O)CCN2CCN(C/C=C/c3ccccc3)CC2)c1 | 6 | 90 | 3 | -1 | -1 | nt
CCC(=O)Nc1ccc2c(c1)nc1n2CCSC1 | -1 | 70* | 1 | -1 | -2 | 99
Cc1csc(NC(=O)c2cccs2)n1 | 2 | 97 | 5 | -2 | 1 | nt
Cc1ccc(-c2csc3ncnc(N4CCN(S(=O)(=O)c5cccs5)CC4)c23)cc1 | nt | 74* | 15 | nt | 0 | 97
Cc1cc(Cl)ccc1Oc1ccc(C(N)=O)cc1[N+](=O)[O-] | -2 | 99 | 7 | -1 | -4 | nt
